Reference: PubChem BioAssay AID1851 (National Center for Advancing Translational Sciences (NCATS), 2009)
Hit rate of the full screen: of about 16,000 compounds, about 2,600 (16%) were called active. Roughly 20% stayed inconclusive and do not appear here. Calls come from the whole dose curve; as a rule, active = well fitted curve in the direction sought with a large enough effect; inconclusive = small, poorly fitted or top-dose-only effect, or effect the other way; inactive = no such curve, though single readings can be large or run the other way. These entries were drawn from the full list.

These compounds were tested against Cytochrome P450 2D6 (Homo sapiens) (UniProt P10635) (assay: Cytochrome panel assay with activity outcomes). Conditions: recombinant CYP, pro-luciferin dealkylation, luminescence, p450-cyp2d6; series mostly up to 57.1 µM; activity, negative = inhibition: at the top concentration.
Cytochrome P450 2D6 (Homo sapiens), sequence (P10635 whole entry, looked up): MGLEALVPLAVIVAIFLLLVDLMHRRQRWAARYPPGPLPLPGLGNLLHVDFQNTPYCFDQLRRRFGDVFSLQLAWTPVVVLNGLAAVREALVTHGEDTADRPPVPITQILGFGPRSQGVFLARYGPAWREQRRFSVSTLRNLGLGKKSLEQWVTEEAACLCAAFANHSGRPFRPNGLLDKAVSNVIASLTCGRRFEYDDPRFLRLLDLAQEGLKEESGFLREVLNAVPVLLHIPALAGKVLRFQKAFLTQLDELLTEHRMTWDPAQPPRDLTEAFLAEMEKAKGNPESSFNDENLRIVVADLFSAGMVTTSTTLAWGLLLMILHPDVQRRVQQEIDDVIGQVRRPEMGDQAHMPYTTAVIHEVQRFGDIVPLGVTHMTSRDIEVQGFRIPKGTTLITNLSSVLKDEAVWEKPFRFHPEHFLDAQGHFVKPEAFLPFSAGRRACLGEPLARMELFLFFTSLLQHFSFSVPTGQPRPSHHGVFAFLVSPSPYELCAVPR
% is set by controls: 0 for no effect and ±100 for the full control effect.

activity, negative = inhibition, inactive:
Cn1cccc1C(=O)N1CCC[C@@]2(CCN(c3ccccn3)C2)C1 -19.6%, CC(C)C(NC(=O)C1CCCCC1)C(=O)NCc1ccccn1 (stereo not given) 18.3%, COc1ccc(C(=S)Nc2ccccc2)cc1 -50.9%, Cc1nn(Cc2ccccc2Cl)c(C)c1NC(=O)CCCn1nc(C)c([N+](=O)[O-])c1C -6.51%, CCCn1nnnc1NC(=O)c1ccc(C)cc1Cl 11.3%, O=[N+]([O-])c1nccn1C[C@H](O)CN1CCCCC1 9.02% [at 11.4 µM], Oc1ccc2ccccc2c1/C=C\c1ccc2c(Br)cc(Br)c(O)c2n1 -2.53% [at 11.4 µM], Cn1c(SCC(=O)NC2CC2)nnc1-c1cccc(NC(=O)c2ccccc2F)c1 -21%, CN(Cc1ccco1)c1cc(-c2cccc(C#N)c2)ncn1 -4.8%, O=C(NCCCN1CCCC1=O)Nc1ccc(F)c(Cl)c1 0.447%, O=c1n(-c2ccccc2)c(=O)n2n1CC[C@H]1/C(=N\OCc3ccccc3)[C@H]3O[C@@H]3[C@@H](O)[C@@H]12 10.4% [at 11.4 µM], Cc1c(N(C)C)c(=O)n(-c2ccccc2)n1C 1.13% [at 25.6 µM], Cc1nc2cnc(N3CCN(C)CC3)nc2n(C)c1=O 12%, COc1ccc(S(=O)(=O)N2CC3CCCN3c3ccc(C(F)(F)F)cc32)cc1 (stereo not given) -19.1%, Cc1noc(C)c1C(=O)N1CCC2(CCN(C(=O)NC(C)C)CC2)CC1 11.3%, CCOc1cc(C2CC(=O)c3c(ccc4ccccc34)N2)ccc1O (stereo not given) -0.911%, CCOc1ccc(N2CC(C(=O)NCc3cccc(C)c3)CC2=O)cc1 (stereo not given) 6.93%, COC(=O)C(CCSC)NC(=O)c1cccc([N+](=O)[O-])c1 (stereo not given) 11.3%, Cc1cc(C)c2cc(C#N)c(NCCOC(=O)c3ccccc3C)nc2c1 6.66%, Nc1nc(Br)c2ccccc2c1-c1ccc(F)cc1 -9.97%, O=C(Oc1ccccc1)N1CCC2(CC1)CN(c1ncccn1)C2 -6.97%, Cc1cc(NC(=O)CCC(=O)N(CC2CCCO2)C(C(=O)NC2CCCC2)c2cccnc2)no1 (stereo not given) 14%, Cc1cc(C)n2nc(SCC(=O)N/N=C/c3ccccc3F)nc2n1 1.33%, Cc1cccc(C(=O)N/N=C/c2ccc(OCC(=O)N3CCCCC3)cc2)c1 -11.8%, CC1CCN(C(=O)Nc2ccc3nsnc3c2)CC1 4.11%, COC(=O)[C@@]1(Cc2ccc(F)cc2)[C@H]2c3cc(C(=O)N4CCCC4)n(CCCNc4ncc(C(F)(F)F)cc4Cl)c3C[C@H]2CN1C(=O)c1ccccc1 3.6%, FC(F)(F)c1ccccc1-n1ccnc1 -10.7%, NC(=O)NC(=O)Nc1ccccc1Cl -2.82%, COC(=O)N1CCC2(CCCN(c3ccc(-c4ccccc4)cc3)C2)CC1 -3.96%, COc1ccc(S(=O)(=O)NCc2ccc(C(=O)N3CCN(c4ccccn4)CC3)cc2)cc1 -27%, COC(=O)C(C)(C(=O)OC)c1ccc([N+](=O)[O-])cn1 -21.4%, C#CCOCCCC(=O)O 15.7% [at 11.4 µM], CC(=O)c1c(O)c(C)c(-c2ccccc2)n(-c2ccccc2)c1=O 14.1%, CCc1nnc2sc(-c3ccc(NC(=O)c4ccco4)cc3)nn12 -18.1%, CC(C)C(NC(=O)OCc1ccccc1)C(=O)O (stereo not given) 23.6%, CN1C(=C2C(=O)OC(C)(C)OC2=O)Sc2ccccc21 -17.7%, CCOC(=O)c1c(C)[nH]c(C(=O)OCC(=O)NC2CCS(=O)(=O)C2)c1C (stereo not given) 2.53%, CN1CCN(C2CC(=O)N(Cc3ccc(N4CCCC4=O)cc3)C2=O)CC1 (stereo not given) 2%, CN[C@H]1[C@@H](O[C@@H]2[C@H](O[C@@H]3[C@@H](O)[C@@H](O)[C@@H](N=C(N)N)[C@@H](O)[C@@H]3N=C(N)N)O[C@H](C)[C@@]2(O)C=O)O[C@@H](CO)[C@@H](O)[C@H]1O 1.07% [at 25.6 µM], CCC(C)NC(=O)c1cnn2c(C)c3c(nc12)CCCC3 (stereo not given) -19.4%, CC(=O)c1sc(N)c(C(=O)OC(C)C)c1C -2.55%, Nc1nc2c(c(=O)[nH]1)CN(c1ccc(S(N)(=O)=O)cc1)CN2 -2.27% [at 11.4 µM], Nc1ccn([C@H]2O[C@@H](COP(=O)(O)O)[C@@H](O)[C@H]2O)c(=O)n1 0.248% [at 11.4 µM], O=C(Nc1ncc(Cc2cc(Cl)ccc2Cl)s1)c1ccc([N+](=O)[O-])cc1 -22.9%, COc1ccc(S(=O)(=O)N2CCC(C(=O)NCC3CCCO3)CC2)cc1C (stereo not given) -4.05%, CCCCC(=O)NC(Nc1cc(C)ccn1)(C(=O)OCC)C(F)(F)F (stereo not given) -6.47%, O=C1CCCC=C1[C@@H](O)CCOC(c1ccccc1)(c1ccccc1)c1ccccc1 -20.1% [at 11.4 µM], COc1nc(Cl)nc(Cl)c1Cl (tested in a mixture with another compound) 10.4% [at 11.4 µM], O=C(CSc1nc2ccccc2c(=O)n1CCCC(=O)N1CCCC1)NCc1ccco1 -10.9%, O=[N+]([O-])c1ccc(/C=N/n2c(COc3ccccc3)n[nH]c2=S)cc1 -10.7%, Cc1ccccc1C(=O)Nc1ccc(N2CCOCC2)nc1 -3.03%, COc1ccc(Oc2ncc3nc(C)c(=O)n(-c4ccc(OC)cc4)c3n2)cc1 -5.24%, COCCn1c(=O)c(-c2ccc(Cl)cc2)nc2cnc(Oc3ccccc3)nc21 -2%

AC50, active:
O=[N+]([O-])C(/C=C(\Cl)[N+](=O)[O-])=C1N(Cc2ccc(Cl)nc2)CCN1Cc1ccc(Cl)nc1 15.8 µM, O=C(c1ccco1)N1CCC[C@@]2(CCN(Cc3ccccc3)C2)C1 2 µM, Fc1cccc(NC(=S)NCCCN2CCOCC2)c1 7.94 µM, COC(=O)N1CCC2(CCCN(C(c3ccccc3)c3ccccc3)C2)CC1 10 µM, COc1ccccc1CN1CCC2(CCNCC2)CC1 0.0316 µM, COc1ccc2[nH]cc(CCNc3ncncc3-c3ccccc3CN(C)C)c2c1 10 µM, CC(NC(=O)c1ccccc1)c1nc2ccccc2n1Cc1ccccc1F (stereo not given) 14.1 µM, Cc1nc(SCc2cccc(Oc3ccccc3)c2)n[nH]1 14.1 µM, C#CCSc1nnc(-c2sc(-c3ccccc3)nc2C)n1C 6.31 µM, COc1ccc(CNc2ncncc2-c2ccccc2C)c(OC)c1 12.6 µM, COc1ccc(O[C@H]2C=C[C@@H](c3ccccc3)O[C@H]2COC(=O)CC/C(C)=N/O[C@@H]2O[C@H](COC(C)=O)[C@H](OC(C)=O)[C@H](OC(C)=O)[C@H]2OC(C)=O)cc1 3.16 µM, CC1(C)CC(=O)C2=C(C1)Nc1cc3c(cc1C2c1ccc(F)cc1)OCO3 (stereo not given) 7.08 µM
